# eLon inh: inhibitors of E. coli Lon protease, primary screen, biochemical, fluorescence polarization; P0A9M0; purified E. coli Lon protease; inhibition, % at 7.94 µM; 360,000 tested, 0.42% active; AID 602123, 2011; in the data active means inhibition above about 13%, passing the limit was not always enough;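 further: 0% = enzyme with probe and DMSO and 100% = no enzyme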
# Keap1 Nrf2 FP: Keap1-Nrf2 protein-protein interaction inhibitors, primary screen, biochemical, fluorescence polarization, single point | Kelch-like ECH-associated protein 1 (Homo sapiens), Q14145 | Keap1 Kelch-Nrf2 peptide fluorescence polarization, 1536-well | inhibition, % at 9.4 µM | 340,000 tested, 0.15% active | AID 504523, 2011; in the data active means inhibition above about 12%;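 further: human Keap1 Kelch domain with fluorescein labeled Nrf2 9mer peptide probe; 0% = neutral control wells and 100% = peptide positive control; higher means more block of Keap1 binding to Nrf2 peptide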
# C-LANA FP: inhibitors of KSHV C-LANA binding to DNA, primary screen, biochemical, fluorescence polarization, FAM-LBS DNA, MBP-C-LANA, single point. Kaposi's sarcoma herpesvirus LANA C-terminal domain (residues 932-1162) DNA binding. inhibition, % at 9 µM. 340,000 tested, 0.078% active;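 active means highest replicate inhibition at or above 60% at 9 µM, even if other replicates fall short; inactive means all replicates below 60% inhibition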;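 further: 0% = neutral control wells and 100% = 4 µM acridine orange control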
# EBNA-1 inh: EBNA-1 DNA-binding inhibitors, primary screen, biochemical, fluorescence polarization. inhibition, % at 14.8 µM. 300,000 tested, 0.34% active. AID 1950, 2009; in the data active means inhibition above about 28%
# ZTA counter: counter-screen for EBNA-1 inhibitors: inhibitors of Epstein-Barr virus ZTA; 320,000 tested, 0.15% active; AID 2234; inhibition, % at 11 µM; ZTA-DNA binding, fluorescence polarization; in the data active means inhibition above about 33%
# Target sequence (P03206 whole entry, looked up): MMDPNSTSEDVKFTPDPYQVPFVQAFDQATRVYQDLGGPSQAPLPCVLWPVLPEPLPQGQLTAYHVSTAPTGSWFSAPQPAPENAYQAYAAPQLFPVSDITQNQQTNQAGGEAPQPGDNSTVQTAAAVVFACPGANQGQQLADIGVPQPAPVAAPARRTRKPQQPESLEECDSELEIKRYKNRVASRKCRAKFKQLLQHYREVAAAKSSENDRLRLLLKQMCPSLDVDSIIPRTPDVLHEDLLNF
# Keap1 TSA: Keap1 Kelch domain binders by thermal stabilisation, dose response, biophysical, thermal shift, RT-PCR instrument, cherry-pick | shares compounds with Keap1 Nrf2 FP | delta Tm; stronger effect = higher value | max delta Tm, degrees C | 400 tested, 8% active; in the data active means max delta Tm above about 0.48 degrees C
# Sypro dye melt: Sypro Orange dye melt without protein, dose response, artefact control for Keap1-Nrf2 interaction inhibitor project, biochemical, thermal shift counterscreen, cherry-pick; shares compounds with Keap1 Nrf2 FP; Sypro Orange dye-only thermal melt, no protein, delta Tm; top dose 26 µM; delta Tm, degrees C (test concentration not listed); 140 tested, under 10 active; AID 651858, 2012;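 active means at highest dose tested, delta Tm positive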
# * hit, by the source's call; / = no result shown. The list is not random: actives were taken first. Their share in the collection is about 0.85%.
SMILES,eLon inh,Keap1 Nrf2 FP,C-LANA FP,EBNA-1 inh,ZTA counter,Keap1 TSA,others
O=C(Nn1cnnc1)c1ccc(Cl)c(Cl)c1,-6,22*,12,-4,15,-0.05,
Cc1ccc(-c2nnc(NCc3nc4ccccc4[nH]3)c3ccccc23)cc1S(=O)(=O)N1CCOCC1,-16,-7,-3,3,10,/,
Cc1ccc(C(=O)CSc2nnc(-c3ccco3)n2C)cc1,-2,-1,-1,13,3,/,
O=C(CCN1C(=O)/C(=C\c2cccs2)SC1=S)NC1=NCCS1,-12,4,0,7,8,/,
Cc1ccc(NC(=O)CN2C(=O)NC3(CCCCCC3)C2=O)cc1Cl,2,20*,-1,/,-2,-0.03,
CCCN1CNC(=S)N(c2cc(C)ccc2C)C1,-5,13*,2,0,-11,-0.1,
CC(=O)CSc1nc2ccccc2o1,0,-2,1,-4,-10,/,
O=[N+]([O-])c1cc(C(F)(F)F)ccc1NC1CCN(Cc2ccccc2)CC1,4,43*,29,2,-16,-0.06,Sypro dye melt=-22
CN1C(=O)c2cccc3c(S(N)(=O)=O)ccc1c23,-7,29*,19,-3,7,-0.09,
O=C(CN1C(=O)c2ccccc2C1=O)NCC(=O)OCC(=O)c1ccc(Cl)cc1,0,0,-1,-3,-3,/,
CC1CCCN(C(=O)C2CCN(S(=O)(=O)c3ccccc3)CC2)C1 (centres undefined),-10,-2,0,/,/,/,
O=C(CCN1C(=O)/C(=C/c2ccco2)SC1=S)Nc1ccc(O)cc1C(=O)O,-13,13*,63*,/,/,0.29,
COc1cc(NC(=O)CSc2nc3cc(C)ccc3cc2C)c(C(=O)O)cc1OC,-5,16*,10,6,1,-0.12,Sypro dye melt=-21
O=C(Nc1ccncc1)c1cc(S(=O)(=O)N2CCCCC2)ccc1Cl,6,1,-1,1,-6,/,
CCC(CNc1cc(OC)cc2cccnc12)NC1CCCCC1 (centres undefined),71,17*,15,-22,2,0.03,Sypro dye melt=-27
CN(C)c1ccc2cc(S(=O)(=O)O)cc(O)c2c1,3,12*,54,/,/,1.3,
Cc1ccc(-c2nc3sc(C#N)c(N)n3c(=O)c2C#N)cc1,-4,14*,4,-2,-11,-0.05,
Cc1cc(C)c(C)c(S(=O)(=O)Nc2cccc(S(=O)(=O)Nc3ccccc3C(=O)O)c2)c1C,0,14*,0,/,/,0.58*,
CCCc1cc(NC(=O)COC(=O)c2nccnc2N)n(-c2ccccc2)n1,-14,57*,26,/,8,-0.08,
COc1cccc(CN2CC(C(=O)NCCC3=CCCCC3)CCC2=O)c1 (centres undefined),3,2,0,-19,-11,/,
COc1ccc(C2NC(=O)NC(C)=C2[N+](=O)[O-])cc1 (centres undefined),-9,-8,-1,3,2,/,
CCN(CC)S(=O)(=O)c1ccc(C(=O)OCCN2C(=O)c3cccc4c(N5CCOCC5)ccc(c34)C2=O)cc1,2,27*,31,7,1,0.07,
N#Cc1c(SCC(=O)Nc2nncs2)sc2c(O)cc(=O)[nH]c12,-15,21*,20,18,8,0.19,Sypro dye melt=-32
O=C(NCCc1ccccc1)/C(=C\c1ccccc1)NC(=O)c1ccco1,-14,-2,-1,7,-1,/,
CCc1ccc(C(C)NC(=O)c2ccc(F)cc2)cc1 (centres undefined),2,-1,-1,-8,-10,/,
SMILES,eLon inh,Keap1 Nrf2 FP,C-LANA FP,EBNA-1 inh,ZTA counter,Keap1 TSA,others
CC(C)NC(=O)N(C)C[C@H]1Oc2ccc(NS(=O)(=O)c3cn(C)cn3)cc2C(=O)N([C@H](C)CO)C[C@@H]1C,-3,29*,22,/,/,-0.11,
CCCCn1nnnc1C(c1ccc(OC)cc1)N1CCN(C/C=C/c2ccccc2)CC1 (centres undefined),2,/,/,/,/,/,
Cc1ccc2[nH]c3ccccc3c(=O)c2c1,-4,-5,1,12,3,/,
Cc1nc(-c2ccc(S(=O)(=O)N3CCCN(CCc4ccccc4)CC3)s2)cs1,5,63*,30,6,2,-0.22,
CCCNC(=O)c1cc2c(c(-c3cccc(-c4cc5ccccc5o4)c3)n1)[C@H](CCO)N(C(=O)NC(C)C)C2,-6,/,/,/,/,/,
C/C(=C\C(=O)c1ccccc1)Nc1ccc(O)cc1,12,-1,0,3,7,/,
NC(=O)COc1ccc(NC(=O)CC23CC4CC(CC(C4)C2)C3)cc1,-4,22*,1,-7,-14,-0.09,
O=C1C=C(NCc2ccncc2)CC(c2ccccc2)C1 (centres undefined),-12,1,2,2,13,/,
CCC(=O)c1cn(CC(=O)Nc2ccc(OC)cc2)c2ccccc12,-13,55*,26,2,3,0.01,
Cc1nnc(SCC(=O)Nc2sccc2C#N)s1,-6,-4,1,-10,6,/,
Cc1ccc(C(=O)/C=C/NNC(=O)c2ccccc2O)cc1,-15,-1,-2,1,-2,/,
OCC[C@@H]1C[C@H](O)[C@@H](O)[C@]2(OCc3cc(C(F)(F)F)ccc32)O1,2,/,/,/,/,/,
COc1ccc(NC(=O)c2cc(Br)c(Br)s2)cn1,-4,0,10,-10,2,/,
COc1ccc(NC(=O)Cn2c(=O)n(-c3ccccc3)c(=O)c3sccc32)c(OC)c1,-8,1,-2,-12,0,/,
COc1ccc2nc(N3CCC(O)CC3)c(C#N)cc2c1,0,5,4,4,3,/,
COc1ccccc1NC(=O)C(C)OC(=O)C1COc2ccccc2O1 (centres undefined),2,22*,10,/,1,-0.1,
Cc1cc(NC(=O)CN(C)CC(=O)Nc2ccc(Cl)cc2)no1,-8,2,1,/,/,/,
C=CCn1c(O)c(CN2CCOCC2)c(C)c(C#N)c1=O,-3,14*,16,5,10,0.09,
CCC(C(=O)NC1C(=O)N2C(C(=O)O)=C(CSc3nnc(C)s3)CSC12)c1ccccc1 (centres undefined),-1,30*,17,/,-4,-0.12,Sypro dye melt=-26
Cc1ccc(O)c(C(=O)c2cnc3c(c2)c(C)nn3-c2ccccc2)c1,-4,23*,1,1,-11,-0.1,Sypro dye melt=-28
O=C(O)c1[nH]c2ccccc2c1C(c1ccccc1)c1c(C(=O)O)[nH]c2ccccc12,-6,1,0,0,-3,/,
Nc1nc(SCC(=O)Nc2cc(C(F)(F)F)ccc2N2CCOCC2)n[nH]1,1,14*,0,3,14,-0.07,Sypro dye melt=-27

# High-throughput results deposited in PubChem BioAssay by several laboratories.
